Data on six molecules can be found in ChEMBL document CHEMBL2218924, “A broad activity screen in support of a chemogenomic map for kinase signalling research and drug discovery” (Biochem J, 2013).

The target of assay [1] is Calcium/calmodulin-dependent protein kinase type 1 (Homo sapiens) (UniProt Q14012). The conditions noted are these: at 1 µM.
The target is the same in assay [2]. The conditions noted are these: at 10 µM.
In assay [3] the target is Calcium/calmodulin-dependent protein kinase type II subunit beta (Homo sapiens) (UniProt Q13554). Conditions: at 1 µM.
Chain of Calcium/calmodulin-dependent protein kinase type II subunit beta (Homo sapiens) (Q13554 whole entry): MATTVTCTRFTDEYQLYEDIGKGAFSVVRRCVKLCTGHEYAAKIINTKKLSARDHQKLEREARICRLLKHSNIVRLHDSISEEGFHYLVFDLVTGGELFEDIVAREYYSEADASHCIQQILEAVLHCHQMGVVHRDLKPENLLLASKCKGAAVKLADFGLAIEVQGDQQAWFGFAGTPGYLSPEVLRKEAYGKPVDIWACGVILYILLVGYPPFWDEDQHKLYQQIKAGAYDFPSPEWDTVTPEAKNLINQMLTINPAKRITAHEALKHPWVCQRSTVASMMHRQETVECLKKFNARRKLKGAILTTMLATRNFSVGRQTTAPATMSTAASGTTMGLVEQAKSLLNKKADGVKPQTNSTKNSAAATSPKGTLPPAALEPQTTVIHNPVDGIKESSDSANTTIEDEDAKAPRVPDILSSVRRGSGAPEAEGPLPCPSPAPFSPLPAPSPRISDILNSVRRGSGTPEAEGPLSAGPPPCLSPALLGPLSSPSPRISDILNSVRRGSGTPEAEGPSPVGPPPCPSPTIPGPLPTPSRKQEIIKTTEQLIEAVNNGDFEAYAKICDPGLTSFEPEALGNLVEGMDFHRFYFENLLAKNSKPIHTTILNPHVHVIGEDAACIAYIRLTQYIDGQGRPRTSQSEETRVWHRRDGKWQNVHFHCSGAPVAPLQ
Assay [4] has the same target. Conditions: at 10 µM.
Assay [5] has as its target Calcium/calmodulin-dependent protein kinase type II subunit gamma (Homo sapiens) (UniProt Q13555). The conditions noted are these: at 1 µM.
Assay [6] shares this target. Conditions: at 10 µM.
The target in assay [7] is Calcium/calmodulin-dependent protein kinase type II subunit delta (Homo sapiens) (UniProt Q13557). Conditions: at 1 µM.
Chain of Calcium/calmodulin-dependent protein kinase type II subunit delta (Homo sapiens) (Q13557 whole entry): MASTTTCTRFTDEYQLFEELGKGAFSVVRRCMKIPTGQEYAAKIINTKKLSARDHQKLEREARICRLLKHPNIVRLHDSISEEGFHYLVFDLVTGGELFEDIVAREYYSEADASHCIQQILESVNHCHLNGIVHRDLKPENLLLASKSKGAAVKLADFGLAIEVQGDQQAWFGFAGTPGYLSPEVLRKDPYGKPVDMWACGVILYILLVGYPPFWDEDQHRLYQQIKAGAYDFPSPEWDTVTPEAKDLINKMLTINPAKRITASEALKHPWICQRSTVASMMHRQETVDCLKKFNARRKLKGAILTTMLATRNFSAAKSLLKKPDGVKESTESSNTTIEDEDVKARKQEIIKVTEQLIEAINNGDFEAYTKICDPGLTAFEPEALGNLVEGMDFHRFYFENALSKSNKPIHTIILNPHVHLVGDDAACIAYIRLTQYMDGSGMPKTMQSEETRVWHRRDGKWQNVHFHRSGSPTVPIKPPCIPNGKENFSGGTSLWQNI
Assay [8] has the same target. The conditions noted are these: at 10 µM.
Assay [9] has as its target T1, Calcium/calmodulin-dependent protein kinase type IV (Homo sapiens) (UniProt Q16566).
T1 sequence (whole entry): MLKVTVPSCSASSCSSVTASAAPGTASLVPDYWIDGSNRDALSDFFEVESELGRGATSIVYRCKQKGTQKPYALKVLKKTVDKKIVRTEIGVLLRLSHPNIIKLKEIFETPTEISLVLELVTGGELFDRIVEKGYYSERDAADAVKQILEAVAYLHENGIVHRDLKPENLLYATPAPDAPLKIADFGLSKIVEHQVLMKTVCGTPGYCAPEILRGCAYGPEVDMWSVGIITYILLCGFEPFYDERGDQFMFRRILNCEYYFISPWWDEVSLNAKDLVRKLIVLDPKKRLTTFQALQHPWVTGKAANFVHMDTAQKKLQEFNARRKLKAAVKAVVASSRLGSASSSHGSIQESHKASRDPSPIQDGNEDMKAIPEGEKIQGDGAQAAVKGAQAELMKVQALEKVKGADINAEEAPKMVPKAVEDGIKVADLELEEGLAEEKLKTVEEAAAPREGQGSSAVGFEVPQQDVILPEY
The conditions noted are these: at 1 µM.

Assay [10] addresses T1, Calcium/calmodulin-dependent protein kinase type IV (Homo sapiens). The conditions noted are these: at 10 µM.
The target in assay [11] is Death-associated protein kinase 1 (Homo sapiens) (UniProt P53355). Conditions: at 10 µM.
Chain of Death-associated protein kinase 1 (Homo sapiens) (P53355 whole entry, looked up): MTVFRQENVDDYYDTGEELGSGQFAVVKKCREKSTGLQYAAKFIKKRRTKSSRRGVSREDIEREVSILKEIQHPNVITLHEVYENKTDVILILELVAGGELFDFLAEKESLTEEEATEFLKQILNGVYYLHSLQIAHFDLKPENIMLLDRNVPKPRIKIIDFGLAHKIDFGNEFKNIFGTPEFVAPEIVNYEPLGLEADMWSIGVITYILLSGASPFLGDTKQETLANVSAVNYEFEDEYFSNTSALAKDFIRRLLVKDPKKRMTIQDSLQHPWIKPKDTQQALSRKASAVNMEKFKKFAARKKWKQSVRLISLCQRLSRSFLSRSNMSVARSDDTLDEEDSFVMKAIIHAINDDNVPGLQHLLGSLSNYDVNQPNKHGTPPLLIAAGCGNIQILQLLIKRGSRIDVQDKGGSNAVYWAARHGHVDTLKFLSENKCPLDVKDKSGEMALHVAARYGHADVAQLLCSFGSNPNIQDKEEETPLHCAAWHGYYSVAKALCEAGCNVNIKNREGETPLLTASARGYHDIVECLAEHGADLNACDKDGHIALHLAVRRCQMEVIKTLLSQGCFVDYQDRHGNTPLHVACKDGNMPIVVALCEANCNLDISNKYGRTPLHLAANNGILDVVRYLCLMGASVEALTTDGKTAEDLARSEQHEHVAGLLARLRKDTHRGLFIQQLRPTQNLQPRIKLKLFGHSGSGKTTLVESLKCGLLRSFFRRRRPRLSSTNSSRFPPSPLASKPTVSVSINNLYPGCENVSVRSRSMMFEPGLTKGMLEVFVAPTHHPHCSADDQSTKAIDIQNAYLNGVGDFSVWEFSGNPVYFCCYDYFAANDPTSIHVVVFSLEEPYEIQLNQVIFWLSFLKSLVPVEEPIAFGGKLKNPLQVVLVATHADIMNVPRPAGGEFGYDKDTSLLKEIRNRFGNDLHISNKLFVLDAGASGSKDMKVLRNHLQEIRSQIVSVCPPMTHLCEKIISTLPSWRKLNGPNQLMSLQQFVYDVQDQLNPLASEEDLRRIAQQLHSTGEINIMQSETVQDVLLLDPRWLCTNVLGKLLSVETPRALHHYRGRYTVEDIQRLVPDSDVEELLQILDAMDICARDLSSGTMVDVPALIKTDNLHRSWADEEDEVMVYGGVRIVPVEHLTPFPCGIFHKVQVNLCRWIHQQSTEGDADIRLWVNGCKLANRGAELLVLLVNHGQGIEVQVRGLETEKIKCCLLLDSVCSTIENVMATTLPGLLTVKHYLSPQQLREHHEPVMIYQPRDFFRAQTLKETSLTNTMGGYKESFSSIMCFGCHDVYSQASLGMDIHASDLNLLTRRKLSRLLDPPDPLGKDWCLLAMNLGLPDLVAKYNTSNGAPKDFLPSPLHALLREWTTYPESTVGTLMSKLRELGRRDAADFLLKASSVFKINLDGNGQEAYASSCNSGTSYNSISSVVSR
In assay [12] the target is Death-associated protein kinase 2 (Homo sapiens) (UniProt Q9UIK4). The conditions noted are these: at 1 µM.
Chain of Death-associated protein kinase 2 (Homo sapiens) (Q9UIK4 whole entry, looked up): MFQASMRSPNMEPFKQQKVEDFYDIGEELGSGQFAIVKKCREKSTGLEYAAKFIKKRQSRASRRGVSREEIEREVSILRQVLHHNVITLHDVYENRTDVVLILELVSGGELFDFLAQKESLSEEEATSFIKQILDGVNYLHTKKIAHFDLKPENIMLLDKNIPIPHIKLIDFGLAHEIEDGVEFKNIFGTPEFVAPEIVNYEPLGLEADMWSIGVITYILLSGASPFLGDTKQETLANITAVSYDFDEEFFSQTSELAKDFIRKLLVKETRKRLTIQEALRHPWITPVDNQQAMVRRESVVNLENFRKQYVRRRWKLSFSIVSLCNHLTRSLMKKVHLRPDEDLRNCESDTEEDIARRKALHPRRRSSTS
For assay [13] the target is unchanged. The conditions noted are these: at 10 µM.
The target in assay [14] is T2, Serine/threonine-protein kinase DCLK2 (Homo sapiens) (UniProt Q8N568).
T2 sequence (whole entry): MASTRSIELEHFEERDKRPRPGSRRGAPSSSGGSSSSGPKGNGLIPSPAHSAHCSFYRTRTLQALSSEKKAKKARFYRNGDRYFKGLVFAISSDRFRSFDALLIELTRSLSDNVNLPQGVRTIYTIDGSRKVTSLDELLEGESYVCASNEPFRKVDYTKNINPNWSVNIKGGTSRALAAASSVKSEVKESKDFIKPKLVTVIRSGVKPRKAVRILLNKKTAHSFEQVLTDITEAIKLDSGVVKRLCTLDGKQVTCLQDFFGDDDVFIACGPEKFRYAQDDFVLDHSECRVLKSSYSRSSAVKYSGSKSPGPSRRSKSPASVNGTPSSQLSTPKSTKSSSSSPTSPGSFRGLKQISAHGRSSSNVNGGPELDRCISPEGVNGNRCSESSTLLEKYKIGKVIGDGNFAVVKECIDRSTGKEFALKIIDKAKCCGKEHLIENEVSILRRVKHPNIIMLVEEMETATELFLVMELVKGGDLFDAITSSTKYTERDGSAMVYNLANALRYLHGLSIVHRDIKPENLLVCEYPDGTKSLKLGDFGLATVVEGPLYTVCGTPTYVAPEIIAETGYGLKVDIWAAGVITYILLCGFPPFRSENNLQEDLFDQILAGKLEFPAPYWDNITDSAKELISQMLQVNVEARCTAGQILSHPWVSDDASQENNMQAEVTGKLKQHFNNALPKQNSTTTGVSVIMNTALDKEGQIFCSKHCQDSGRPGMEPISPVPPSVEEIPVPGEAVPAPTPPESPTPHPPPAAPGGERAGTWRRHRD
The conditions noted are these: at 1 µM.

For assay [15], the target named is T2, Serine/threonine-protein kinase DCLK2 (Homo sapiens). The conditions noted are these: at 10 µM.
Assay [16] addresses T3, Discoidin domain-containing receptor 2 (Homo sapiens) (UniProt Q16832).
T3 sequence (whole entry): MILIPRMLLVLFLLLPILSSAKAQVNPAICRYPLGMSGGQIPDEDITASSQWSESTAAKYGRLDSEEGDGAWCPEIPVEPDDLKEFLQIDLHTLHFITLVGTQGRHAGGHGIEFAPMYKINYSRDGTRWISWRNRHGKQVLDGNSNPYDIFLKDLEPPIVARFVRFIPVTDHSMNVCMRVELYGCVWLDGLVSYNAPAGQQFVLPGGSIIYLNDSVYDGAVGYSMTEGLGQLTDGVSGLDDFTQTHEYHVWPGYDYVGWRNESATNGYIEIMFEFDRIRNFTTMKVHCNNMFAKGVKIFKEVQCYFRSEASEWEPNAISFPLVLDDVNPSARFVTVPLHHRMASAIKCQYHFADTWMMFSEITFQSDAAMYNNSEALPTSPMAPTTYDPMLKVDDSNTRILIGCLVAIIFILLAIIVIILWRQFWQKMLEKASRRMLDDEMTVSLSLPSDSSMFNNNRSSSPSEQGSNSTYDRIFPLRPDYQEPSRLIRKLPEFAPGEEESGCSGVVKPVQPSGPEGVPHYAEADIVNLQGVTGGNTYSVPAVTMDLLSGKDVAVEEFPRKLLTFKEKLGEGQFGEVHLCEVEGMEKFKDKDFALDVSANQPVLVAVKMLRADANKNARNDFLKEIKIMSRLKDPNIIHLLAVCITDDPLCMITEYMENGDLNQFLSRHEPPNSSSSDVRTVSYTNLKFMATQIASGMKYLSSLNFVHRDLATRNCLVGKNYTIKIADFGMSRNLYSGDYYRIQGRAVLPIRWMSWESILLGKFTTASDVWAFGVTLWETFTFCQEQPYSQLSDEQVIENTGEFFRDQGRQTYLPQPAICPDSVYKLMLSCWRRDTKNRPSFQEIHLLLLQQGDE
Conditions: at 1 µM.

Assay [17] deals with T3, Discoidin domain-containing receptor 2 (Homo sapiens). Conditions: at 10 µM.
The target in assay [18] is T4, Myotonin-protein kinase (Homo sapiens) (UniProt Q09013).
T4 sequence (whole entry): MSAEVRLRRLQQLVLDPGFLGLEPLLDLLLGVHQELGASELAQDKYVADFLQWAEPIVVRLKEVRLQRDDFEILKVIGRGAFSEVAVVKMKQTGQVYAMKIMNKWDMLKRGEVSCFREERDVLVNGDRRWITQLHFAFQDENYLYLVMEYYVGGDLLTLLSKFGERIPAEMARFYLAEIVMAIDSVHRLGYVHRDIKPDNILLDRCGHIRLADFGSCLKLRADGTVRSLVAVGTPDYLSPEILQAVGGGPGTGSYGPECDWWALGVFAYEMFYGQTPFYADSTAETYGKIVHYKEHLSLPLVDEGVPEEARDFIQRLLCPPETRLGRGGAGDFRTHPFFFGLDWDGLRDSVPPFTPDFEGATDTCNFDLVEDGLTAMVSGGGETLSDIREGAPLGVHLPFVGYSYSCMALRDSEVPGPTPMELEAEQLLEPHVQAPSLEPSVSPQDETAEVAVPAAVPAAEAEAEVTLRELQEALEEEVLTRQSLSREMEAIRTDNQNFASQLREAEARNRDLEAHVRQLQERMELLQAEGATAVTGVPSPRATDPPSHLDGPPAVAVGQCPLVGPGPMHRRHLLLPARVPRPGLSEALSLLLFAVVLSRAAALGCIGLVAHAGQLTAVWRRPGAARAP
The conditions noted are these: at 1 µM.

Assay [19] has as its target T4, Myotonin-protein kinase (Homo sapiens). The conditions noted are these: at 10 µM.
The target of assay [20] is T5, Serine/threonine-protein kinase 17A (Homo sapiens) (UniProt Q9UEE5).
T5 sequence (whole entry): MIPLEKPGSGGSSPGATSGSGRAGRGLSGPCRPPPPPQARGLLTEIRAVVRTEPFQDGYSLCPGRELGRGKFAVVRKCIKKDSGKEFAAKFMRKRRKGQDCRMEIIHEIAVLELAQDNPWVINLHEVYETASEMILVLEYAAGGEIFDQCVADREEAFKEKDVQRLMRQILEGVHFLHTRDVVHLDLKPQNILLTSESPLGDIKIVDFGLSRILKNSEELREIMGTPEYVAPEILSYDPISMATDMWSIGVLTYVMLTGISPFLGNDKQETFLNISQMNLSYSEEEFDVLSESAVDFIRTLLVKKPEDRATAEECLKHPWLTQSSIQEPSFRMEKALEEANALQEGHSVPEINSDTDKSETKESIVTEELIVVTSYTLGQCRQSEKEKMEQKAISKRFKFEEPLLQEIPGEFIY
Conditions: at 1 µM.

Chain of Calcium/calmodulin-dependent protein kinase type 1 (Homo sapiens) (Q14012 whole entry, looked up): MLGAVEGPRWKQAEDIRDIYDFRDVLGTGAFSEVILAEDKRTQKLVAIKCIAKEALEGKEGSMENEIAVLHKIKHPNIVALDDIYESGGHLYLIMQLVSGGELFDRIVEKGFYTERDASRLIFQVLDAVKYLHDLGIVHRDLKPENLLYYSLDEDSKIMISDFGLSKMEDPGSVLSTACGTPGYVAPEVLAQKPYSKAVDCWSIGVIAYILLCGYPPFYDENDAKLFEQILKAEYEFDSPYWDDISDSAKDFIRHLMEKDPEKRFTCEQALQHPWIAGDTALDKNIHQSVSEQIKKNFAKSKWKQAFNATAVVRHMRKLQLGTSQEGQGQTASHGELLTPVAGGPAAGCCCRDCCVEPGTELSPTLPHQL
Chain of Calcium/calmodulin-dependent protein kinase type II subunit gamma (Homo sapiens) (Q13555 whole entry): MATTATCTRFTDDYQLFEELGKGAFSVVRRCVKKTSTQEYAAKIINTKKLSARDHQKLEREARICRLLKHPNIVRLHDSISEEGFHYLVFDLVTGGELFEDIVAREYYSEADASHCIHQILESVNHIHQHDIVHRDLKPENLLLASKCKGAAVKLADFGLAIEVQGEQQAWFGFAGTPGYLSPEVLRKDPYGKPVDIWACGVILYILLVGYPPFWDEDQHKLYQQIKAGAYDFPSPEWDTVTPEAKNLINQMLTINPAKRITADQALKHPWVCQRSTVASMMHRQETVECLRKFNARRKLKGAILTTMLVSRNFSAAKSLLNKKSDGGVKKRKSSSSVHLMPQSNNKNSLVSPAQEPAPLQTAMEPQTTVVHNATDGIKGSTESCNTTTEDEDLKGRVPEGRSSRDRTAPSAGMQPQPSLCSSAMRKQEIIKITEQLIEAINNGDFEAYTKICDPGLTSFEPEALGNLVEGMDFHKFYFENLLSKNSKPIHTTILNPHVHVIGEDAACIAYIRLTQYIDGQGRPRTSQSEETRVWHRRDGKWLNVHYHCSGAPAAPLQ

Turning to `CCN(CC)CCCCN1c2ccccc2Oc2ccc(Cl)cc21`, the residual activity (as a rule, the signal under treatment as a percentage of the control signal) is 107% in [1]; 89% in assay [2]; 106% in assay [3]; 93% in assay [4]; 111% in assay [5]; 97% in assay [6]. For the same molecule, the residual activity in assay [7] was 112%; in assay [8] it was 112%; in [9] it was 126%; in assay [10], 118%; in assay [11], 99%; in [12], 111%. Besides, the residual activity in assay [13] is 109%; in assay [14], 96%; in [15], 104%; in assay [16], 115%; in [17], 90%; in [18] it was 120%. For the same molecule, the residual activity in assay [19] is 136%; in [20], 124%.

As for `O=C1NC(=O)c2c1c1c3ccccc3[nH]c1c1[nH]c3cc(Br)ccc3c21`, the residual activity in [1] was 89%; in assay [2], 70%; in [3], 92%; in [4], 66%; in [5], 18%; in [6], 21%. Moreover, the residual activity was 15% in assay [7]; 18% in assay [8]; 103% in assay [9]; 99% in [10]; 92% in assay [11]; 98% in assay [12]. Moreover, the residual activity in [13] was found to be 71%; in [14] it was 83%; in [15], 96%; in assay [16] it was 101%; in [17], 98%; in assay [18], 115%. Besides, the residual activity in [19] was 97%; in assay [20], 67%.

In the case of `O=c1c2ccccc2[nH]c(=S)n1CCN1CCC(=C(c2ccc(F)cc2)c2ccc(F)cc2)CC1`, the residual activity turned out to be 110% in assay [1]; 113% in [2]; 102% in assay [3]; 79% in assay [4]; 115% in [5]; 100% in assay [6]. Moreover, the residual activity in assay [7] turned out to be 105%; in assay [8], 91%; in assay [9], 108%; in assay [10] it was 95%; in assay [11], 62%; in assay [12] it was 109%. In addition, the residual activity worked out at 104% in [13]; 91% in assay [14]; 79% in [15]; 104% in assay [16]; 87% in [17]; 105% in assay [18]. For the same molecule, the residual activity in [19] was determined as 108%; in assay [20], 71%.

`COc1ccc(S(=O)(=O)N(CCO)c2ccccc2CN(C)C/C=C/c2ccc(Cl)cc2)cc1`: the residual activity worked out at 92% in assay [1]; 38% in assay [2]; 96% in assay [3]; 20% in assay [4]; 107% in assay [5]; 67% in [6]. For the same molecule, the residual activity in assay [7] worked out at 101%; in assay [8] it was 47%; in [9], 106%; in assay [10], 92%; in assay [11], 65%; in [12] it was 100%. Further, the residual activity in assay [13] was found to be 87%; in assay [14], 91%; in assay [15] it was 107%; in assay [16], 97%; in assay [17], 97%; in assay [18] it was 99%. In addition, the residual activity in assay [19] came to 89%; in assay [20], 95%.

Take `O=Nc1c(-c2c(O)[nH]c3ccccc23)[nH]c2ccccc12`: the residual activity in assay [1] is 72%; in assay [2], 21%; in [3], 33%; in [4], 11%; in [5], 12%; in [6], 1%. The residual activity was found to be 10% in [7]; 2% in assay [8]; 66% in [9]; 10% in assay [10]; 67% in assay [11]; 73% in [12]. The residual activity is 23% in assay [13]; 119% in assay [14]; 74% in [15]; 94% in assay [16]; 87% in assay [17]; 109% in assay [18]. The residual activity in [19] stood at 83%; in [20], 6%.

Consider `CCC(=O)Nc1ccc2ncnc(Nc3cccc(Br)c3)c2c1`, for which the residual activity in assay [1] amounted to 96%; in assay [2], 98%; in [3] it was 90%; in [4] it was 80%; in assay [5] it was 100%; in assay [6], 74%. Also, the residual activity was 109% in assay [7]; 79% in [8]; 123% in assay [9]; 73% in [10]; 93% in [11]; 98% in assay [12]. In addition, the residual activity is 107% in assay [13]; 79% in [14]; 100% in assay [15]; 92% in assay [16]; 82% in assay [17]; 112% in assay [18]. Further, the residual activity in [19] was 118%; in assay [20], 95%.
